HP1b chromo inh: HTS for Inhibitors of HP1-beta Chromodomain Interactions with Methylated Histone Tails; hit rate 0.56% among 390,000; Potency, µM (series often up to 114 µM), inactives show at the highest dose activity change, negative = inhibition, hits mostly inhibitors; AlphaScreen HP1-beta / biotin-H3K9me3 peptide binding; Chromobox protein homolog 1 (Homo sapiens), P83916; AID 540317, 2011; also: nearly all actives have a fitted effect of over 70% in size
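Compound inhibition of the preformed complex between 50 nM HP1-beta and 50 nM biotinylated H3K9me3 peptide was read by AlphaScreen. Buffer was PBS pH 7.4 with 0.01% Tween-20. Incubations ran 30 min at room temperature, with 10 ug/mL donor/acceptor beads.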
BAZ2B inh: qHTS Assay for Inhibitors of BAZ2B. Potency, µM (doses to about 114 µM), inactives show at the highest dose activity change, negative = inhibition, usual class: inhibitors. AlphaScreen BAZ2B-H3K14Ac peptide displacement. Bromodomain adjacent to zinc finger domain protein 2B (Homo sapiens), Q9UIF8. AID 504333, 2011. hit rate 4.4% among 360,000; also: % is scaled to controls: 0 for no effect and ±100 for the full control effect; nearly all actives have a fitted effect of over 60% in size
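Complex of BAZ2B and biotin-H3K14Ac (50 nM apiece) forms over 30 min at RT, then faces library compounds up to 110 uM for another 30 min; AlphaScreen beads added, 20 min dark incubation, luminescence read.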
G9a inh: qHTS Assay for Inhibitors of Histone Lysine Methyltransferase G9a; Histone-lysine N-methyltransferase EHMT2 (Homo sapiens), Q96KQ7; G9a H3K9 monomethylation, AlphaScreen, 2 h; Potency, µM (doses to about 102 µM), without a hit: top-dose activity, negative = inhibition, actives largely listed as inhibitors; hit rate 8.8% among 350,000; AID 504332, 2011; also: % is scaled to controls: 0 for no effect and ±100 for the full control effect; nearly all actives have a fitted effect of over 75% in size
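Chemiluminescent proximity detection of H3K9 monomethylation, read after 10 min bead incubation in the dark. Reaction: 20 nM G9a, 500 nM biotin-H3K9 peptide, 20 uM SAM cofactor, 2 h, room temperature, following 15 min enzyme-compound preincubation.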
JMJD2A Tudor inh: qHTS Assay for Inhibitors of JMJD2A-Tudor Domain | hit rate 4.4% among 390,000 | Potency, µM (doses to about 114 µM), for the others: at the top dose activity change, negative = inhibition, usual class: inhibitors | AlphaScreen JMJD2A-Tudor / H3K4me3 peptide binding | AID 504339, 2011; also: % is scaled to controls: 0 for no effect and ±100 for the full control effect; nearly all actives have a fitted effect of over 50% in size
Target sequence (O75164 whole entry, looked up, the tested form may be a part): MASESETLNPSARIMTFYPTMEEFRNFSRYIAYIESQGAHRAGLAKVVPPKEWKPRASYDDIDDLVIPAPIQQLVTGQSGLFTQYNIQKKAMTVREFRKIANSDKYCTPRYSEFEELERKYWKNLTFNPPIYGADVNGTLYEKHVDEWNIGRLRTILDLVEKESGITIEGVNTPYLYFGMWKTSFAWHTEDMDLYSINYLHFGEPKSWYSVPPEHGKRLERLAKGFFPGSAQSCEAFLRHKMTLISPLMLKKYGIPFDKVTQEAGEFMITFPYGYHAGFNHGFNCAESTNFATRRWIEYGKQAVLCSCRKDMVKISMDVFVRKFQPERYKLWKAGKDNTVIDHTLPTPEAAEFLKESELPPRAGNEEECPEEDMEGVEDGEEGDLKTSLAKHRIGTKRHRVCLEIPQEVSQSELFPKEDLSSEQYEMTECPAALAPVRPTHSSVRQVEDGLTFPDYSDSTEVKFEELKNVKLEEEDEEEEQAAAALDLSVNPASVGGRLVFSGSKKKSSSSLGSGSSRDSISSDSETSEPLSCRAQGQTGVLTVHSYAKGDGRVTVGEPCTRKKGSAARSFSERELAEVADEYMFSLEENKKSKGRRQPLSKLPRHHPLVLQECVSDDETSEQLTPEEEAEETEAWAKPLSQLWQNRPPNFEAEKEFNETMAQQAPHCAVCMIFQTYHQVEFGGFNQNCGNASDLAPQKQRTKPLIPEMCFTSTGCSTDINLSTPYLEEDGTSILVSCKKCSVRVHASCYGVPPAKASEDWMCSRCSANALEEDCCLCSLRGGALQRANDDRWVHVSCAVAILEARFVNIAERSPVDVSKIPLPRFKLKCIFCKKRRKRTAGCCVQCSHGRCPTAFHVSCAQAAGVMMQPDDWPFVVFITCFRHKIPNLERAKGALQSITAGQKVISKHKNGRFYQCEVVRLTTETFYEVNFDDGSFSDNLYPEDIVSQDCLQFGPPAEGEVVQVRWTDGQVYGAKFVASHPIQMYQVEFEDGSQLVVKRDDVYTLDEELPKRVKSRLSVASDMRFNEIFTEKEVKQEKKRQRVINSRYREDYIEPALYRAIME
PLK1 PBD inh: qHTS for Inhibitors of PLK1-PDB (polo-like kinase 1 - polo-box domain): Primary Screen; Serine/threonine-protein kinase PLK1 (Homo sapiens), P53350; hit rate 2.8% among 360,000; Potency, µM, for the others: max response, negative = inhibition, usual class: inhibitors; Plk1 PBD binding of FITC phosphopeptide, fluorescence polarization; also: series mostly up to about 57 µM; % is scaled to controls: 0 for no effect and ±100 for the full control effect; nearly all actives have a fitted effect of over 65% in size
Sfp inh: qHTS Assay for Inhibitors of Bacillus subtilis Sfp phosphopantetheinyl transferase (PPTase); Potency, µM, for inactives: largest response in the series, negative = inhibition, hits mostly inhibitors; Biochemical Sfp PPTase activity, qHTS; 4'-phosphopantetheinyl transferase ffp (Bacillus subtilis), Q9F4F7; hit rate 3.5% among 310,000;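 also: the enzyme is Sfp with the accession as filed and its product quenches rhodamine fluorescence; 0% = enzyme reaction without inhibitor and -100% = no enzyme wells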
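Buffer: 50 mM Hepes-Na pH 7.6, 10 mM MgCl2, 0.01% Nonidet P-40, 0.01% BSA. Enzyme 15 nM, pre-exposed to compound 15 min; substrates then added and fluorescence change tracked over 30 min.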
Numbers without * were called inactive; [ ] = another dose, or the depositor's remark. Sampled rows, rich in hits. Any-hit rate of the full collection: about 12%. Calls follow the shape of the dose curve; as a rule, active = well fitted curve in the direction sought with a large enough effect; inconclusive = small, poorly fitted or top-dose-only effect, or another doubt; inactive = no such curve, though single readings can be large; an effect the other way counts as inactive or inconclusive. Potency is read from the fitted curve at half-maximal effect.

Screening CCOC(=O)C1CCCN(S(=O)(=O)c2ccc(N3CCCCS3(=O)=O)cc2)C1 (stereo unspecified) returned HP1b chromo inh 31.4%, BAZ2B inh -9.1%, G9a inh -19.8%[12.7 µM] and JMJD2A Tudor inh -0.7%.
For COc1ccc(Cc2nnc(NC(=O)C3CCN(C(=O)c4ccco4)CC3)s2)cc1 the results were HP1b chromo inh -13.8%, BAZ2B inh -2.9%, G9a inh 79.4µM*, JMJD2A Tudor inh -17.3%, PLK1 PBD inh -7.6% and Sfp inh -2.8%.
COc1ccc(NC(=O)CN(C)CC(=O)NCc2ccc(C)cc2)cc1 was read as HP1b chromo inh 17.6%, BAZ2B inh -4.2%, G9a inh 18.5%[12.7 µM], JMJD2A Tudor inh -13.9% and PLK1 PBD inh -6.3%.
Cc1nc(SCC(=O)NC2CCS(=O)(=O)C2)c2c3c(sc2n1)CCCC3 (stereo unspecified) was read as HP1b chromo inh 19.8%, BAZ2B inh 4.1%, G9a inh 50.1µM*, JMJD2A Tudor inh -11.0% and PLK1 PBD inh -20.2%.
`CCNc1nc(NCC)nc(N/N=C/c2ccc(N(C)C)cc2)n1` gave HP1b chromo inh -20.6%, BAZ2B inh 44.7µM*, G9a inh 50.1µM*, JMJD2A Tudor inh inconclusive, PLK1 PBD inh -14.1% and Sfp inh 24.8%.
Screening CCN1CCN(c2ccc(S(=O)(=O)N3CCOCC3)cc2NC(=O)c2ccc(F)cc2Cl)CC1 returned HP1b chromo inh 43.6%, BAZ2B inh 5.7%, G9a inh 39.8µM*, JMJD2A Tudor inh 9.6% and PLK1 PBD inh 4.7%.
Cc1cccc(C)c1NC(=S)NC(=O)c1ccc(Br)o1 was read as HP1b chromo inh -14.2%, BAZ2B inh inconclusive, G9a inh 39.8µM*, JMJD2A Tudor inh -13.2%[11.4 µM], PLK1 PBD inh 5.97µM* and Sfp inh 5.9%.
O=C(NCCc1c[nH]c2ccccc12)c1cc([N+](=O)[O-])cc([N+](=O)[O-])c1 was read as HP1b chromo inh 30.0%, BAZ2B inh -3.2%, G9a inh 10µM*, JMJD2A Tudor inh -24.4%, PLK1 PBD inh -8.5% and Sfp inh 1.0%.
For O=C(/C=C/c1cc2ccccc2o1)c1ccccc1O the results were HP1b chromo inh inconclusive, BAZ2B inh 8.91µM*, JMJD2A Tudor inh 20µM*, PLK1 PBD inh -5.9% and Sfp inh 0.9%.
O=C(/C(N=Nc1cccc([N+](=O)[O-])c1)=C(/O)c1ccc(Br)cc1)C(F)(F)F was read as BAZ2B inh 25.1µM*, G9a inh 39.8µM* and Sfp inh 12.3%.
Screening CC(=O)O[C@]1(C(C)=O)CC[C@H]2[C@@H]3C=C(Cl)C4=CC(=O)[C@@H]5C[C@@H]5[C@]4(C)[C@H]3CC[C@@]21C returned HP1b chromo inh -14.7%, BAZ2B inh -1.7%, G9a inh 4.1%[59 µM], JMJD2A Tudor inh -29.0%, PLK1 PBD inh -5.2% and Sfp inh -2.9%.
For CC(=O)c1cccc(NC2c3ccccc3C(=O)N2Cc2ccco2)c1 (stereo unspecified) the results were HP1b chromo inh 48.1%, BAZ2B inh -23.9%, G9a inh -6.1%, JMJD2A Tudor inh -23.0%, PLK1 PBD inh -17.9% and Sfp inh 6.0%.
Screening Cc1ccc(CN2CCSc3ccc(C(=O)N4CCOCC4)cc32)cc1 returned HP1b chromo inh 23.2%, BAZ2B inh inconclusive, G9a inh inconclusive, JMJD2A Tudor inh -28.3%, PLK1 PBD inh -5.1% and Sfp inh -9.2%.
For OCCCNC(=S)Nc1ccc2nccnc2c1 the results were HP1b chromo inh 43.5%, BAZ2B inh -13.0%, JMJD2A Tudor inh -14.1%, PLK1 PBD inh -22.9% and Sfp inh -22.4%.
O=C(N/N=C/C=C/c1ccccc1)c1cccnc1 was read as HP1b chromo inh 34.2%, BAZ2B inh 11.3%, G9a inh 24.2%[59 µM], JMJD2A Tudor inh -2.8%, PLK1 PBD inh 3.2% and Sfp inh 13.1%.

Screens deposited in PubChem by National Center for Advancing Translational Sciences (NCATS).
